Source: PubChem BioAssay (National Center for Advancing Translational Sciences (NCATS))
The list is not random: actives were taken first. Their share in the collection is about 11%.
Tau fibril FP – inhibitors of human tau fibril formation; P10636; K18 P301L tau heparin fibrillization, Alexa594 FP, 6 h; Potency, µM (doses to about 57.7 µM), for inactives: at the highest dose activity, negative = inhibition, most hits filed as inhibitors; 280,000 tested, 0.39% active; note: potency is the fitted concentration of half-maximal effect; nearly all actives have a fitted effect of over 55% in size
Target sequence (P10636 561-689 P618L limits assumed): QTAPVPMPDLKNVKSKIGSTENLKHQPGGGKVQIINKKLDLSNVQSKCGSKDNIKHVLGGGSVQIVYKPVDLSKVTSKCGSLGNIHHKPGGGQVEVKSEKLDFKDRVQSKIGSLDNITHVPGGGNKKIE
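Recombinant K18 P301L […], labeled with Alexa 594 at 0.24 uM over 15 uM unlabeled; heparin inducer 20 uM final; 37 C, 6 hr; FP endpoint.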
Tau fluor counter – counter-screen for tau fibril formation inhibitors | tau K18 P301L Alexa594 fluorescence, heparin fibrillization | Potency, µM (titrated, usually from 57.7 µM), inactives show at the highest dose activity change, negative = decrease | 280,000 tested, 0.93% active | AID 1463; note: potency is the fitted concentration of half-maximal effect; nearly all actives have a fitted effect of over 55% in size
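Human K18 P301L tau (15 uM unlabeled plus 0.24 uM Alexa 594-labeled, final) in 100 mM sodium acetate pH 7 was mixed with compound and 20 uM heparin and incubated 6 hr at 37 C.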
Sfp PPTase inh – inhibitors of Bacillus subtilis Sfp phosphopantetheinyl transferase | Biochemical Sfp PPTase activity, qHTS | Potency, µM, for the others: largest response in the series, negative = inhibition, most hits filed as inhibitors | 310,000 tested, 3.5% active;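 note: the enzyme is Sfp with the accession as filed and its product quenches rhodamine fluorescence; potency is the fitted concentration of half-maximal effect; 0% = enzyme reaction without inhibitor and -100% = no enzyme wells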
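With Hepes-Na pH 7.6 buffer containing 10 mM MgCl2, Sfp (15 nM) modified BHQ-2-YbbR (12.5 uM) using rhodamine-CoA (5 uM). Two reads 30 minutes apart at 525/598 nm yielded each well's rate.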
Tau fibril ThT – blocks human tau fibril formation measured by thioflavin T. P10636. recombinant tau K18 P301L, heparin-induced fibrillization, ThT fluorescence. Potency, µM (highest dose often 57.4 µM), for inactives: top-dose activity, negative = inhibition, actives largely listed as inhibitors. 270,000 tested, 2.1% active. AID 1460; note: potency is the fitted concentration of half-maximal effect; nearly all actives have a fitted effect of over 55% in size
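Fibril formation assay: tau K18 P301L at 15 uM with trace Alexa 594 label, heparin inducer 20 uM, pH 7 sodium acetate buffer, 37 C for 6 hr; endpoint ThT signal.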
G9a block – G9a (human) methyltransferase inhibition; Q96KQ7; G9a H3K9 monomethylation, AlphaScreen, 2 h; Potency, µM (titrated, usually from 102 µM), for the others: top-dose activity, negative = inhibition, hits mostly inhibitors; 350,000 tested, 8.8% active; AID 504332; note: potency is the fitted concentration of half-maximal effect; nearly all actives have a fitted effect of over 75% in size
Target sequence (Q96KQ7 913-1193 limits assumed): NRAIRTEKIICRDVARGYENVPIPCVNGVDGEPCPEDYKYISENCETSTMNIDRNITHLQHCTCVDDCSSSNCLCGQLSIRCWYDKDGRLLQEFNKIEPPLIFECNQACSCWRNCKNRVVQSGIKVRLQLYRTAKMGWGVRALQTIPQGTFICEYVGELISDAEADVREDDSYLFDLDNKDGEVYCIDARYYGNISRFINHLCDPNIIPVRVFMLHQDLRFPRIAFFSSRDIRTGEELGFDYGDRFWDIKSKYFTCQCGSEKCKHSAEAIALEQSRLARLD
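AlphaScreen detection with an anti-monomethyl H3K9 antibody quantified product after a 2 h room-temperature reaction containing 500 nM biotinylated H3K9 peptide, 20 µM SAM and 20 nM enzyme, which had been preincubated 15 min with compound.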
Coupling enz – inhibits coupling enzyme system, counter-screen for aldolase hits; AID 2472; coupling enzyme system counterscreen, AmpLite Red fluorescence; activity change, negative = inhibition, % at 58.2 µM, hits read low; 290,000 tested, 0.67% active; in the data active = activity change below about -30%
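Counterscreen lacking aldolase: glyceraldehyde-3-phosphate coupling-enzyme reagent preincubated 10 min at RT with compound (at 57.5 uM final), then substrate/coupling system with AmpLite Red added; fluorescence read at 525/598 nm after 20 min RT.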
Active calls of the source: *; ? = inconclusive; nt = no result given; ! = not confirmed by another sample; [ ] = remark or other dose. Unless noted, calls come from the whole dose curve; as a rule, active = well fitted curve in the direction sought with a large enough effect; inconclusive = small, poorly fitted or top-dose-only effect, or another doubt; inactive = no such curve, though single readings can be large; an effect the other way counts as inactive or inconclusive. Unless noted, % is set by controls: 0 for no effect and ±100 for the full control effect.

SMILES	Tau fibril FP	Tau fluor counter	Sfp PPTase inh	Tau fibril ThT	G9a block	Coupling enz
CCc1ccc(NC(=O)c2nn(-c3ccc(OC)cc3)c(=O)c3c2c2ccccc2n3C)cc1	?	-9.3%	nt	3.5%	-4.0%[59 µM]	nt
CN1CCN(C(=O)/C(=C\c2cccnc2)NC(=O)c2cccc(Br)c2)CC1	nt	nt	11.8%	nt	10.7%	nt
Cc1cc(C)c2oc(-c3ccc(C)c(NC(=S)NC(=O)/C=C/c4ccco4)c3)nc2c1	4.3%	-4.7%	39.8µM*	-15.3%	-44.0%[59 µM]	-1.0
Cc1ccccc1C1CC(=O)Oc2cc(C)c(Br)c(C)c21 (stereo not given)	-3.3%[81.3 µM]	-11.6%[81.3 µM]	-25.8%	-12.2%[81.4 µM]	30.4%	0.2
COc1ccc(CCNC(=O)CSc2n[nH]c(-c3ccccc3Cl)n2)cc1OC	-1.3%	1.6%	nt	-1.6%	8.3%[59 µM]	nt
O=C1c2c(O)cccc2Cc2cccc(O)c21	-8.1%	?	-8.8%	?	2.51µM*!	1.4
COc1ccc(NC(=O)CN(C)S(=O)(=O)c2ccc3[nH]c4c(c3c2)CCCC4)cc1Cl	4.9%	14.1µM*[quencher]	nt	-8.7%	?	nt
Cc1nc2cnc(N3CCN(C)CC3)nc2n(CCc2ccccc2)c1=O	nt	nt	3.7%	nt	-3.5%[0.501 µM]	5.0
COc1cc(COc2ccc3c(C)c(CC(=O)O)c(=O)oc3c2C)cc(OC)c1OC	nt	nt	4.7%	nt	9.0%	-0.7
O=C(O)C1CCCC[C@H]1C(=O)Nc1ncc([N+](=O)[O-])s1 (stereo not given in full)	nt	nt	nt	nt	-35.0%[12.7 µM]	nt
Cc1ccc(-n2ncc3c(Nc4ccc(Oc5ccccc5)cc4)ncnc32)c(C)c1	-11.3%	?	nt	?	1.0%[59 µM]	nt
O=C(O)c1cccc(NC(=O)c2ccc3c(c2)C(=O)N(c2cccc([N+](=O)[O-])c2)C3=O)c1	nt	nt	8.5%	nt	-21.1%	4.1
C/C=C\C=C/C(=O)Nc1cccc(C2=NOC3(C2)C[C@@H](C(N)=O)N(C(=O)c2ccc(Cl)cc2)C3)c1 (stereo not given in full)	-1.1%	-1.3%	7.08µM*	0.9%	?	4.9
CC1(C)CC(=O)C2=C(C1)OC(N)=C(C#N)C2c1ccc[nH]1 (stereo not given)	0.5%	-10.9%	50.1µM*	-6.0%	?	-5.2
O=C(NCc1ccccc1Cl)C1CCN(C(=O)N2CCOc3ccccc32)CC1	-9.4%	-5.7%	nt	-0.1%	-4.5%[59 µM]	nt
COc1ccc(/C=C/C(=O)c2cc(Cl)ccc2O)c(OC)c1	-4.8%	-24.2%	?	15.8µM*	nt	0.5
COc1ccc(N2CCN(C(=O)c3ccc(NS(=O)(=O)c4ccc(F)c(F)c4)cc3)CC2)cc1	15.6%	?	3.1%	?	56.2µM*	3.0
C[C@H](CCC(=O)NCC(=O)O)C1CC[C@H]2[C@H]3C(C[C@H](O)[C@]12C)[C@@]1(C)CC[C@@H](O)C[C@H]1C[C@H]3O (stereo not given in full)	-3.4%	-3.9%	13.8%	-2.6%	37.6%[59 µM]	nt
O=C(Cc1nc(-c2ccc(Br)s2)cs1)NCCN1CCOCC1	5.6%	-15.6%	50.1µM*	-11.5%	-1.2%[12.7 µM]	-4.4
COc1ccccc1N1CCN(c2nc3ccc(C)cc3n3nnnc23)CC1	8.9%	-26.2%	nt	-7.9%	?	nt
CCc1noc(C)c1C(=O)NNC(=O)COc1ccccc1C	nt	nt	nt	nt	7.1%[2.33 µM]	nt
CC(=O)Nc1ccc2nc(SCC(=O)Nc3ccc(N4CCOCC4)c(Cl)c3)sc2c1	3.0%	?	-28.8%	?	42.8%[0.501 µM]	-0.5
Cc1cc(OCCN2CCOCC2)ccc1[N+](=O)[O-]	-1.5%	-5.0%	?	-4.8%	7.94µM*	1.2
CCCOc1ccc(C(=O)N(Cc2ccccc2Cl)C2CCS(=O)(=O)C2)cc1 (stereo not given)	3.3%	-6.9%	nt	-6.3%	5.4%[59 µM]	nt
Cc1ccccc1-n1c(-c2ccco2)n[nH]c1=S	-7.7%	6.4%	3.9%	7.3%	7.08µM*	-2.4
SMILES	Tau fibril FP	Tau fluor counter	Sfp PPTase inh	Tau fibril ThT	G9a block	Coupling enz
CN(C1CCCCC1)S(=O)(=O)c1ccc2c(c1)c(=O)c(C(=O)N1CCN(c3ccccc3F)CC1)cn2C	-8.8%	-8.7%	nt	3.5%	-3.3%[59 µM]	nt
CSc1nnc(NC(=O)c2ccc(S(=O)(=O)N(C)C)cc2)s1	-8.1%	-13.6%	-21.5%	-10.6%	22.4µM*	3.4
COc1ccc(N=Cc2sc(O)c3ccccc23)cc1	?	7.08µM*[quencher]	-14.9%	?	?	-6.0
O=C(O)c1cccc(N2C(=O)c3ccc(C(=O)c4cccc([N+](=O)[O-])c4)cc3C2=O)c1	2.6%	-19.1%	-3.0%	nt	56.2µM*	9.0
Clc1cccc(Cl)c1OCCCCN1CCCCC1	nt	nt	10.2%	nt	22.4µM*	1.6
COCCCNC(=O)C(C#N)c1nc2ccccc2nc1N1CCCC1 (stereo not given)	0.5%	-13.3%	-23.7%	?	39.8µM*	-1.8
CC(=O)c1ccccc1NC(=O)COC(=O)CSCC(=O)Nc1cc(C)on1	nt	nt	nt	nt	8.6%[0.501 µM]	nt
CCC(C)c1ccc(S(=O)(=O)N2CCN(S(=O)(=O)c3ccc(NC(C)=O)cc3)CC2)cc1 (stereo not given)	nt	nt	11.1%	nt	10.7%	0.3
CC(C)c1noc(-c2ccccc2OCC(=O)Nc2cccc([N+](=O)[O-])c2)n1	-1.8%	-13.2%	nt	-11.8%	-33.9%[59 µM]	nt
CCN(Cc1nc(-c2cccc(C)c2)no1)S(=O)(=O)c1ccc(C)cc1	-4.8%	-24.9%	nt	-7.4%	59.3%[59 µM]	nt
COc1ccc(C2C(C(=O)O)c3ccccc3C(=O)N2C)cc1Br (stereo not given)	-1.8%	2.9%	3.9%	-0.2%	3.98µM*	4.3
CCOCC(=O)Nc1ccc(S(=O)(=O)NCC2CCCO2)cc1 (stereo not given)	nt	nt	14.4%	nt	nt	-0.1
Cn1c(-c2ccncc2)nc2ccccc21	nt	nt	24.1%	nt	0.8%[0.501 µM]	2.5
COc1cc(CNC2CCCC2)cc(OC)c1	2.1%	5.4%	-5.8%	-1.5%	44.7µM*	0.0
Clc1cccc(OCCCCN2CCCCC2)c1	nt	nt	-12.8%	nt	?	0.2
C/C=C\C1=C(CO)C(=O)C2O[C@]2(CC=C(C)C)C1=O (stereo not given in full)	?	-13.8%[11.6 µM]	-8.9%	?	nt	-4.1
